Test results from publication PMC5540273 (PLoS ONE, 2017).

Test system: AAK1
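Note: kd values determined as follow-up on hits from a single-replicate KINOMEscan panel screen.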

Compared with `Cc1cc(-c2ccc3c(c2)CC[C@@H](N[C@@H](C)c2ccccc2)C3)cnc1N.Cl` [GW412617], `O=C(Nc1n[nH]c2cc(-c3cccc(F)c3F)ccc12)C1CC1` [SB-733894] is 1.7-fold lower in Kd: 3600 nM for the first, 2100 nM for the second.

`Cc1cccc(-c2nc(C)cc(Nc3ccncc3)n2)n1` [GSK257997] and `COc1ccc(Nc2nccc(NCCNC(=O)Nc3ccccc3F)n2)cc1` [GSK1379901] cannot be ordered by Kd: > 10000 nM for the first, > 10000 nM for the second.

`CN1C(=O)C(Nc2ccc(Cl)c(C(=O)O)c2)=C(c2ccc(Cl)cc2)C1=O` [SB-404290] was tested, and the Kd was > 10000 nM.

Test system: ABL1-nonphosphorylated

`COc1ccc(Nc2nccc(-c3cccc(NC(=O)c4cc5cc(F)ccc5[nH]4)c3)n2)cc1` [GSK1229782] and `O=C(Nc1ccccc1)Nc1cccc(Oc2ccc3nccn3n2)c1` are within 1.5-fold of each other in Kd: 100 nM for the first, 140 nM for the second.

Compared with `Cc1cccc(-c2nc(-c3ccc(S(C)(=O)=O)cc3)sc2-c2ccnc(NCCc3ccccc3)c2)c1`, `CC(=O)Nc1nc2cnc(Nc3cc(NC(=O)c4cccc(CCC#N)c4)ccc3C)nc2s1` is higher in Kd: 330 nM for the first, > 10000 nM for the second. The first binds more tightly here.

With `Cc1ccccc1-n1cnc2c(N)ncnc21` [SKF-97510] the Kd was > 10000 nM.

Test system: ACVR1B

First: Cc1cccc(-c2cc(Nc3ccncc3)c3ccccc3n2)n1 [GSK223675]
Second: Cc1cccc(-c2nc(Nc3ccncc3)c3ccccc3n2)n1 [GW855857]
The Kd of the first is 9.4-fold higher: 31 nM for the first, 3.3 nM for the second.

Going from `Cc1csc(-c2nc(Nc3ccncc3)c3ccccc3n2)n1` [GW869640] to `COc1ccc2nc(-c3cccc(C)n3)nc(Nc3ccncc3)c2c1` [GSK204919], the Kd rises from 39 nM to 150 nM (3.8-fold). The first binds more tightly here.

Going from `Cc1ccc(NC(=O)Nc2cccc(C(F)(F)F)c2)cc1` [GSK955403] to `Cc1cccc(-c2nc(Nc3cccc(C(N)=O)c3)c3ccccc3n2)n1` [GW876019], the Kd falls from > 10000 nM to 1600 nM.

Compared with `Cl.c1ccc(-c2n[nH]cc2-c2ccnc(-c3ccc(CN4CCOCC4)cc3)c2)nc1` [GW776245], `Cc1cccc(-c2nc(Nc3ccc4[nH]ncc4c3)c3ccccc3n2)n1` [GW857175] is 3.3-fold lower in Kd: 180 nM for the first, 54 nM for the second.

Test system: ACVR2B

First: Fc1cc(Cl)ccc1Nc1ccnc2cc(I)ccc12 [GW551191]
Second: Cc1c(O)cccc1Nc1ccnc2ccc(C(F)(F)F)cc12.Cl [GW466413]
The Kd of the first is 2.2-fold lower: 110 nM for the first, 240 nM for the second.

`Fc1cccc(COc2nnc(-c3ccc4c(c3)CCO4)o2)c1` was tested, and the Kd was > 10000 nM.
